# Data as given in the supplement of paper PMC8728848.
# The entries come from a sample that favours the strongest signals as a whole.
# B1: SP15308F-bth-333-19-333 (Bacteroides thetaiotaomicron) (protein)
# chain: SCNNEWESEQYVQMVSFKAPVNAQGVTPIYIRYKPEGKVTYQLPLIVSGSTMNSKDLNVHVGLDLDTLDVLNVEHFGSRKELFFKPLENKYYEFPETVQIPAGECTSLLPIDFALKDLDQVDKWVLPLAIQSNDPSHNYQANPRKFYRRAMLRISPFNDYSGQYSATAYKVYFKGNEKEAIVPEYHTSYVIDDKTIFFYAGLIDIDRLDRKYYKIKFEFTEEKIDLQTRKLKISSDNEDINLVVKGQPSYTVEEEMDATRPYLKHIYVTINNLEYEFTDYTSVPGYPLEYVVKGSLTMERKINTQIPDEDQAIEW
# What was measured:
# Test in all cases: glycan array binding signal (z-score within array); higher = stronger binding
# Conditions in all cases: glycan notation: IUPAC condensed, linker removed
# Fuc(a1-2)Gal = target: Fuc(a1-2)Gal
# Summary of the method: (§1)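 The Consortium for Functional Glycomics database supplied 3228 glycan arrays, of which those lacking an available protein sequence were dropped. The binding signal, a within-array Z-score, was averaged across arrays of the same protein sequence and across linkers. Negative scores can be read as non-binding.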
# [1] = target: Fuc(a1-2)Gal(b1-3)GlcNAc(b1-3)[Fuc(a1-2)Gal(b1-3)GlcNAc(b1-6)]GalNAc
# Summary of the method: as §1
# [2] = target: Fuc(a1-2)Gal(b1-4)GlcNAc(b1-3)Gal(b1-4)GlcNAc(b1-2)Man(a1-3)[Fuc(a1-2)Gal(b1-4)GlcNAc(b1-3)Gal(b1-4)GlcNAc(b1-2)Man(a1-6)]Man(b1-4)GlcNAc(b1-4)GlcNAc
# Summary of the method: as §1
# [3] = target: Fuc(a1-2)[Gal(a1-3)]Gal(b1-4)[Fuc(a1-3)]Glc
# Summary of the method: as §1
# [4] = target: Fuc(a1-3)[Gal(b1-4)]GlcNAc(b1-2)Man(a1-3)[Fuc(a1-3)[Gal(b1-4)]GlcNAc(b1-2)Man(a1-6)]Man(b1-4)GlcNAc(b1-4)[Fuc(a1-6)]GlcNAc
# Summary of the method: as §1
# [5] = target: Fuc(a1-3)[Gal(b1-4)]GlcNAc(b1-6)[Gal(b1-3)GlcNAc(b1-3)]Gal(b1-4)Glc
# Summary of the method: as §1
# [6] = target: Fuc(a1-3)[GalNAc(b1-4)]GlcNAc
# Summary of the method: as §1
# Fuc(a1-4)GlcNAc = target: Fuc(a1-4)GlcNAc
# Summary of the method: as §1
# [7] = target: Gal(a1-3)Gal(b1-3)GlcNAc(b1-2)Man
# Summary of the method: as §1
# [8] = target: Gal(a1-3)Gal(b1-3)GlcNAc(b1-6)GalNAc
# Summary of the method: as §1
# [9] = target: Gal(a1-3)Gal(b1-4)GlcNAc(b1-6)GalNAc
# Summary of the method: as §1
# [10] = target: Gal(a1-4)Gal(b1-3)GlcNAc(b1-2)Man(a1-3)[Gal(a1-4)Gal(b1-3)GlcNAc(b1-2)Man(a1-6)]Man(b1-4)GlcNAc(b1-4)GlcNAc
# Summary of the method: as §1
# [11] = target: Gal(b1-3)GlcNAc(b1-2)[Gal(b1-3)GlcNAc(b1-6)]Man(a1-6)[Gal(b1-3)GlcNAc(b1-2)Man(a1-3)]Man(b1-4)GlcNAc(b1-4)GlcNAc
# Summary of the method: as §1
# Gal(b1-4)GlcNAc(b1-2)Man = target: Gal(b1-4)GlcNAc(b1-2)Man
# Summary of the method: as §1
# [12] = target: Gal(b1-4)GlcNAc(b1-2)Man(a1-6)Man(b1-4)GlcNAc(b1-4)GlcNAc
# Summary of the method: as §1
# [13] = target: Gal(b1-4)GlcNAc(b1-2)Man(a1-6)[Man(a1-3)]Man(b1-4)GlcNAc(b1-4)GlcNAc
# Summary of the method: as §1
# [14] = target: Gal(b1-4)GlcNAc(b1-2)[Gal(b1-4)GlcNAc(b1-6)]Man(a1-6)[GlcNAc(b1-4)][Gal(b1-4)GlcNAc(b1-2)[Gal(b1-4)GlcNAc(b1-4)]Man(a1-3)]Man(b1-4)GlcNAc(b1-4)[Fuc(a1-6)]GlcNAc
# Summary of the method: as §1
# [15] = target: Gal(b1-4)GlcNAc(b1-3)Gal(b1-3)GlcNAc
# Summary of the method: as §1
# [16] = target: Gal(b1-4)GlcNAc(b1-3)Gal(b1-4)GlcNAc(b1-2)[Gal(b1-4)GlcNAc(b1-3)Gal(b1-4)GlcNAc(b1-6)]Man(a1-6)[Gal(b1-4)GlcNAc(b1-3)Gal(b1-4)GlcNAc(b1-2)Man(a1-3)]Man(b1-4)GlcNAc(b1-4)GlcNAc
# Summary of the method: as §1
# [17] = target: Gal(b1-4)GlcNAc(b1-3)Gal(b1-4)GlcNAc(b1-3)Gal(b1-4)GlcNAc(b1-2)Man(a1-3)[Gal(b1-4)GlcNAc(b1-3)Gal(b1-4)GlcNAc(b1-3)Gal(b1-4)GlcNAc(b1-2)Man(a1-6)]Man(b1-4)GlcNAc(b1-4)[Fuc(a1-6)]GlcNAc
# Summary of the method: as §1
# [18] = target: Gal(b1-4)GlcNAc(b1-3)Gal(b1-4)GlcNAc(b1-3)Gal(b1-4)GlcNAc(b1-2)[Gal(b1-4)GlcNAc(b1-3)Gal(b1-4)GlcNAc(b1-3)Gal(b1-4)GlcNAc(b1-6)]Man(a1-6)[Gal(b1-4)GlcNAc(b1-3)Gal(b1-4)GlcNAc(b1-3)Gal(b1-4)GlcNAc(b1-2)Man(a1-3)]Man(b1-4)GlcNAc(b1-4)[Fuc(a1-6)]GlcNAc
# Summary of the method: as §1
# [19] = target: Gal(b1-4)GlcNAc(b1-3)Gal(b1-4)GlcNAc(b1-3)Gal(b1-4)GlcNAc(b1-3)Gal(b1-4)GlcNAc(b1-3)Gal(b1-4)GlcNAc(b1-2)Man(a1-3)[Gal(b1-4)GlcNAc(b1-3)Gal(b1-4)GlcNAc(b1-3)Gal(b1-4)GlcNAc(b1-3)Gal(b1-4)GlcNAc(b1-3)Gal(b1-4)GlcNAc(b1-2)Man(a1-6)]Man(b1-4)GlcNAc(b1-4)GlcNAc
# Summary of the method: as §1
# [20] = target: Gal(b1-4)GlcNAc(b1-3)Gal(b1-4)GlcNAc(b1-6)[Gal(b1-3)]GalNAc
# Summary of the method: as §1
# [21] = target: Gal(b1-4)GlcNAc(b1-3)Gal(b1-4)[Fuc(a1-3)]GlcNAc(b1-3)Gal(b1-4)[Fuc(a1-3)]GlcNAc
# Summary of the method: as §1
binder,measurement,setting,value
B1,glycan array binding signal (z-score),Fuc(a1-2)Gal,-0.518
same,glycan array binding signal (z-score),[1],0.606
same,glycan array binding signal (z-score),[2],3.55
same,glycan array binding signal (z-score),[3],-0.455
same,glycan array binding signal (z-score),[4],-0.717
same,glycan array binding signal (z-score),[5],0.652
same,glycan array binding signal (z-score),[6],6.34
same,glycan array binding signal (z-score),Fuc(a1-4)GlcNAc,7.35
same,glycan array binding signal (z-score),[7],0.13
same,glycan array binding signal (z-score),[8],-1.04
same,glycan array binding signal (z-score),[9],-0.976
same,glycan array binding signal (z-score),[10],-1.15
same,glycan array binding signal (z-score),[11],0.375
same,glycan array binding signal (z-score),Gal(b1-4)GlcNAc(b1-2)Man,2.88
same,glycan array binding signal (z-score),[12],-1.02
same,glycan array binding signal (z-score),[13],-0.531
same,glycan array binding signal (z-score),[14],0.062
same,glycan array binding signal (z-score),[15],-0.026
same,glycan array binding signal (z-score),[16],-0.769
same,glycan array binding signal (z-score),[17],1.45
same,glycan array binding signal (z-score),[18],0.279
same,glycan array binding signal (z-score),[19],3.23
same,glycan array binding signal (z-score),[20],-0.045
same,glycan array binding signal (z-score),[21],0.753
